# The supplement of paper PMC3545927
# The list shows a part of the results. The hit rate among all sequences tested is not known here.
# B1: FS-1968 (peptide)
# chain: CARRKRKNKTAGNASASA
# B2: FS-3158 (peptide)
# chain: CARKKRNVNFAGNASASA
# B3: FS-2068 (peptide)
# chain: CARRKRNVNTAGNASASA
# B4: FS-2693 (peptide)
# chain: CARKKRIFNLAGNASASA
# B5: FS-2450 (peptide)
# chain: CARRKKQVGTAGNASASA
# B6: HC1749 (peptide)
# chain: CAMEECSQYLAGNASASA
# B7: HC417 (peptide)
# chain: CAPVVVGTTDAGNASASA
# B8: HC2210 (peptide)
# chain: CAEVVTSVWVAGNASASA
# B9: FS-2165 (peptide)
# chain: CARPRRLLQAAGNASASA
# B10: FS-2741 (peptide)
# chain: CARPRRDAAEAGNASASA
# B11: FS-1762 (peptide)
# chain: CARPRRDAEPAGNASASA
# B12: FS-2440 (peptide)
# chain: CARPRRDCVAAGNASASA
# B13: FS-2500 (peptide)
# chain: CARPRRDSAGAGNASASA
# B14: HC1854 (peptide)
# chain: CATKPCSGSWAGNASASA
# B15: HC1970 (peptide)
# chain: CAEVTTPCSGAGNASASA
# B16: FS-2326 (peptide)
# chain: CARARREALRAGNASASA
# B17: FS-2787 (peptide)
# chain: CARRRRGALRAGNASASA
# B18: FS-2297 (peptide)
# chain: CARRRRGAPEAGNASASA
# B19: FS-2082 (peptide)
# chain: CARRRRVVPEAGNASASA
# B20: HC2110 (peptide)
# chain: CAVDVVCCSMAGNASASA
# B21: FS-575 (peptide)
# chain: CAWRNRKKKTAGNASASA
# B22: TR8 (peptide)
# chain: CAGLVPRGSGAGNASASA
# B23: HC1727 (peptide)
# chain: CAMEECSFHLAGNASASA
# B24: HC1372 (peptide)
# chain: CASYSWTGALAGNASASA
# B25: HC950 (peptide)
# chain: CASGENLPYLAGNASASA
# B26: HC176 (peptide)
# chain: CAVGGVYLLPAGNASASA
# B27: FS-2441 (peptide)
# chain: CARPRRILNTAGNASASA
# B28: HC1243 (peptide)
# chain: CAEPDVAVLTAGNASASA
# B29: FS-2700 (peptide)
# chain: CARKRRNLETAGNASASA
# B30: FS-2401 (peptide)
# chain: CARQQRDEETAGNASASA
# B31: FS-2971 (peptide)
# chain: CARKRRAVLTAGNASASA
# B32: HC1382 (peptide)
# chain: CAINALSNSLAGNASASA
# B33: FS-2152 (peptide)
# chain: CARKFRSGLIAGNASASA
# B34: FS-3194 (peptide)
# chain: CARKRRANSLAGNASASA
# B35: FS-2322 (peptide)
# chain: CASFRRAFLIAGNASASA
# B36: HC1325 (peptide)
# chain: CAKKRTVVLTAGNASASA
# B37: FS-3258 (peptide)
# chain: CARKRRALLIAGNASASA
# B38: HC1481 (peptide)
# chain: CATRCFDSTVAGNASASA
# B39: HC611 (peptide)
# chain: CAILQASLLKAGNASASA
# B40: HC2560 (peptide)
# chain: CASTPCSACLAGNASASA
# B41: HC2264 (peptide)
# chain: CAILEVVTSTAGNASASA
# B42: HC1698 (peptide)
# chain: CAMTECSQHLAGNASASA
# B43: HC2018 (peptide)
# chain: CAVTCCSMSYAGNASASA
# B44: HC1367 (peptide)
# chain: CANAEDVVCCAGNASASA
# Target: furin, P09958
# Sequence (P09958 whole entry): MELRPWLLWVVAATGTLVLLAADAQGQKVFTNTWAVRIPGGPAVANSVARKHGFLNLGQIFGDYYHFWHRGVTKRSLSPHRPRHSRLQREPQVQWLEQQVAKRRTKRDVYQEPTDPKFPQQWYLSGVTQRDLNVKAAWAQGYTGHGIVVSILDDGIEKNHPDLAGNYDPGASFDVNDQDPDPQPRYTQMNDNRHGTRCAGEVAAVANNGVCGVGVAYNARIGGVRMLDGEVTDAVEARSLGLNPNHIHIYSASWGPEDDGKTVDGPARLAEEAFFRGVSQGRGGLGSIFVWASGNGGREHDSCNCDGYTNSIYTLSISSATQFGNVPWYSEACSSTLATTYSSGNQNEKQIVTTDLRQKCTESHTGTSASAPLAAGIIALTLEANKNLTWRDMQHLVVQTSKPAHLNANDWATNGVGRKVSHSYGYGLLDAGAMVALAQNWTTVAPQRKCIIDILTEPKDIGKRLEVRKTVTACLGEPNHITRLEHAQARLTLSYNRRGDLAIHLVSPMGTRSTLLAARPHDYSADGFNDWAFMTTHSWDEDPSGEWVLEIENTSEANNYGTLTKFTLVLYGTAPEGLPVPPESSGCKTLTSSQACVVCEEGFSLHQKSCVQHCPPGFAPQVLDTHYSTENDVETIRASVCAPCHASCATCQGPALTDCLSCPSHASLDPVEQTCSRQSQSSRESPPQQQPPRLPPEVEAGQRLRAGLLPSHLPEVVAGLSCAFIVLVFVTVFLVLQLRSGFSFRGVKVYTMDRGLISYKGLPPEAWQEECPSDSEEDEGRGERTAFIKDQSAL
# Test: furin cleavage Z-score vs untreated control; higher = more cleavage, active = 3.5 or more, inactive = 1 or less, 8 variable residues between constant flanks
# Description: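 Multiplexed peptide-cDNA fusion cleavage assay. 8-mer variable peptides flanked by constant Cys-Ala (N-term) and Ala-Gly-Asn-Ala-Ser-Ala-Ser-Ala (C-term) and conjugated to a cDNA oligonucleotide were bead-immobilised via the N-terminus. They were treated with purified furin at a 1:10 enzyme:substrate ratio in 50 mM HEPES pH 7.5, 1 mM CaCl2, 100 mM NaCl for 7.5, 15 or 30 min. Released cDNA was counted by next-generation sequencing, and log counts versus no-furin controls were lowess-adjusted and converted to robust Z-scores.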
Sequence,furin cleavage Z-score (7.5 min),furin cleavage Z-score (15 min),furin cleavage Z-score (30 min)
B1,0.116 (inactive),-2.04 (inactive),-0.0117 (inactive)
B2,10.3 (active),10.5 (active),8.52 (active)
B3,9.71 (active),10.9 (active),8.02 (active)
B4,0.592 (inactive),0.839 (inactive),0.689 (inactive)
B5,-0.127 (inactive),1.03,0.188 (inactive)
B6,0.871 (inactive),2.54,0.195 (inactive)
B7,-0.513 (inactive),0.318 (inactive),-0.373 (inactive)
B8,-1.35 (inactive),-0.635 (inactive),0.276 (inactive)
B9,-1.03 (inactive),-0.941 (inactive),-0.713 (inactive)
B10,8.33 (active),11 (active),8.31 (active)
B11,10.8 (active),12.9 (active),9.93 (active)
B12,5.46 (active),5.89 (active),6.25 (active)
B13,0.906 (inactive),-0.366 (inactive),0.714 (inactive)
B14,-0.725 (inactive),-0.656 (inactive),-1.12 (inactive)
B15,0.193 (inactive),-0.206 (inactive),-0.0766 (inactive)
B16,7.37 (active),9.91 (active),7.3 (active)
B17,3.24,5.07 (active),6.59 (active)
B18,6.8 (active),6.5 (active),6.23 (active)
B19,1.92,5.11 (active),6.08 (active)
B20,-1.67 (inactive),-0.512 (inactive),-0.588 (inactive)
B21,-0.592 (inactive),-0.739 (inactive),-1.25 (inactive)
B22,-1.24 (inactive),-1.44 (inactive),-1.84 (inactive)

Sequence,furin cleavage Z-score (7.5 min),furin cleavage Z-score (15 min),furin cleavage Z-score (30 min)
B23,2.23,-1.03 (inactive),1.18
B24,-0.915 (inactive),-0.282 (inactive),0.0526 (inactive)
B25,-0.962 (inactive),0.134 (inactive),-0.522 (inactive)
B26,1.19,0.0945 (inactive),0.538 (inactive)
B27,-2.76 (inactive),0.234 (inactive),0.846 (inactive)
B28,0.073 (inactive),0.723 (inactive),-1.2 (inactive)
B29,7.71 (active),8.41 (active),8.69 (active)
B30,-0.691 (inactive),-0.187 (inactive),-3.21 (inactive)
B31,8.83 (active),12.7 (active),10.3 (active)
B32,-0.629 (inactive),-0.0116 (inactive),0.458 (inactive)
B33,-0.364 (inactive),0.099 (inactive),-0.282 (inactive)
B34,6.54 (active),9.21 (active),5.81 (active)
B35,-1.89 (inactive),-0.15 (inactive),-1.34 (inactive)
B36,-0.725 (inactive),-0.173 (inactive),0.000165 (inactive)
B37,5.47 (active),5.56 (active),8.18 (active)
B38,1.01,0.491 (inactive),0.363 (inactive)
B39,-0.334 (inactive),-0.703 (inactive),-0.0413 (inactive)
B40,0.847 (inactive),-0.78 (inactive),0.791 (inactive)
B41,-1.51 (inactive),-0.366 (inactive),0.122 (inactive)
B42,0.478 (inactive),0.668 (inactive),0.28 (inactive)
B43,0.12 (inactive),-1.47 (inactive),-1.48 (inactive)
B44,-0.652 (inactive),-1.38 (inactive),-0.581 (inactive)
